In the supplement of paper PMC10105736:
Values without a mark were called inactive.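 The calls were made as follows: active = MAPPIT score above the 99th percentile of random reference set scores in the same batch; inactive = at or below it.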

Experiments:
Assay in all cases: MAPPIT interaction score (arbitrary units); higher = stronger binary interaction signal, active = hit call of the paper
CG12963 = details: MAPPIT configuration: N-N; pair source set: Curagen_high_conf
CG13069 = details: pair source set: RRS
DCTN1-p150 = details: MAPPIT configuration: N-N; pair source set: Lit-BM-16
ctp = details: pair source set: Lit-BM-16
CG13476 = details: MAPPIT configuration: N-N; pair source set: Lit-BS-16
CG9795 = details: MAPPIT configuration: N-N; pair source set: Curagen_high_conf
CG1316 = details: MAPPIT configuration: N-N; pair source set: Curagen_high_conf
CG13058 = details: pair source set: RRS
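Also: HEK293T cells with Epo stimulation, STAT-responsive firefly luciferase reporter, fold induction versus unstimulated cells divided by the larger fold induction of two negative controls lacking either bait or prey.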

B1: csw (protein)
chain: MSSRRWFHPTISGIEAEKLLQEQGFDGSFLARLSSSNPGAFTLSVRRGNEVTHIKIQNNGDFFDLYGGEKFATLPELVQYYMENGELKEKNGQAIELKQPLICAEPTTERWFHGNLSGKEAEKLILERGKNGSFLVRESQSKPGDFVLSVRTDDKVTHVMIRWQDKKYDVGGGESFGTLSELIDHYKRNPMVETCGTVVHLRQPFNATRITAAGINARVEQLVKGGFWEEFESLQQDSRDTFSRNEGYKQENRLKNRYRNILPYDHTRVKLLDVEHSVAGAEYINANYIRLPTDGDLYNMSSSSESLNSSVPSCPACTAAQTQRNCSNCQLQNKTCVQCAVKSAILPYSNCATCSRKSDSLSKHKRSESSASSSPSSGSGSGPGSSGTSGVSSVNGPGTPTNLTSGTAGCLVGLLKRHSNDSSGAVSISMAEREREREREMFKTYIATQGCLLTQQVNTVTDFWNMVWQENTRVIVMTTKEYERGKEKCARYWPDEGRSEQFGHARIQCVSENSTSDYTLREFLVSWRDQPARRIFHYHFQVWPDHGVPADPGCVLNFLQDVNTRQSHLAQAGEKPGPICVHCSAGIGRTGTFIVIDMILDQIVRNGLDTEIDIQRTIQMVRSQRSGLVQTEAQYKFVYYAVQHYIQTLIARKRAEEQSLQVGREYTNIKYTGEIGNDSQRSPLPPAISSISLVPSKTPLTPTSADLGTGMGLSMGVGMGVGNKHASKQQPPLPVVNCNNNNNGIGNSGCSNGGGSSTTSSSNGSSNGNINALLGGIGLGLGGNMRKSNFYSDSLKQQQQREEQAPAGAGKMQQPAPPLRPRPGILKLLTSPVIFQQNSKTFPKT
MAPPIT interaction score (CG12963): -0.144

B2: sw (protein)
chain: MDRKAELERKKAKLAALREEKDRRRREKEIKDMEEAAGRIGGGAGIDKDQRKDLDEMLSSLGVAPVSEVLSSLSSVNSMTSDNSNTQTPDASLQATVNGQSGGKKQPLNLSVYNVQATNIPPKETLVYTKQTQTTSTGGGNGDVLSCHSSPLSGYMEDWWRPRKAHATDYYDEYNLNPGLEWEDEFTDDEESSLQNLGNGFTSKLPPGYLTHGLPTVKDVAPAITPLEIKKETEVKKEVNELSEEQKQMIILSENFQRFVVRAGRVIERALSENVDIYTDYIGGGDSEEANDERSHARLSLNRVFYDERWSKNRCITSMDWSTHFPELVVGSYHNNEESPNEPDGVVMVWNTKFKKSTPEDVFHCQSAVMSTCFAKFNPNLILGGTYSGQIVLWDNRVQKRTPIQRTPLSAAAHTHPVYCLQMVGTQNAHNVISISSDGKLCSWSLDMLSQPQDTLELQQRQSKAIAITSMAFPANEINSLVMGSEDGYVYSASRHGLRSGVNEVYERHLGPITGISTHYNQLSPDFGHLFLTSSIDWTIKLWSLKDTKPLYSFEDNSDYVMDVAWSPVHPALFAAVDGSGRLDLWNLNQDTEVPTASIVVAGAPALNRVSWTPSGLHVCIGDEAGKLYVYDVAENLAQPSRDEWSRFNTHLSEIKMNQSDEV
MAPPIT interaction score (CG13069; MAPPIT configuration: N-C): -0.364
MAPPIT interaction score (CG13069; MAPPIT configuration: N-N): 0.421
MAPPIT interaction score (DCTN1-p150): 1.87
MAPPIT interaction score (ctp; MAPPIT configuration: N-C): 1.37
MAPPIT interaction score (ctp; MAPPIT configuration: N-N): 1.75

B3: Nin (protein)
chain: MEVSADPYEQKLYQMFRSCETQCGLLDEKSLLKLCSLLELRDQGSALIASLGGSHQLGVSFGQFKEALLNFLGSEFDGNTSSGFIERSLVITDEPLNNTYIESPPESSDREVSPKLVVGTKKYGRRSRPQQGIYELSVTDSDNTDEDQLQQQQNQRSLNGCDELGVQVQRSSSQSDLPGSRRLRSVHTSGSKLKRCASLPARRKMNSNTTGATTSPTAAAKLKQLSIQSQAQHSSSVESLDTVTPQQLETISVHSIMEAWELASIPNTRNLLHVLGFDEEEEVNLQQLTKALEEELRGIDGDHEQSNMLRALAALQATELGNYRLAYRQQHEENLKLRADNKAANQRVALLAVEVDERHASLEDNSKKQVQQLEQRHASMVREITLRMTNDRDHWTSMTGKLEAQLKSLEQEEIRLRTELELVRTENTELESEQQKAHIQITELLEQNIKLNQELAQTSSSIGGTPEHSPLRPRRHSEDKEEEMLQLMEKLAALQMENAQLRDKTDELTIEIESLNVELIRSKTKAKKQEKQEKQEDQESAATATKRRGDSPSKTHLTEESPRLGKQRKCTEGEQSDASNSGDWLALNSELQRSQSQDEELTSLRQRVAELEEELKAAKEGRSLTPESRSKELETSLEQMQRAYEDCEDYWQTKLSEERQLFEKERQIYEDEQHESDKKFTELMEKVREYEEQFSKDGRLSPIDERDMLEQQYSELEAEAAQLRSSSIQMLEEKAQEISSLQSEIEDLRQRLGESVEILTGACELTSESVAQLSAEAGKSPASSPISYLWLQSTIQEPAKSLADSKDEATASAIELLGGSPSHKTASRNNLTTSETSIFSTTPFESSQSGPSPTNSGNSNAYGANPGPAPISKPKRSQSPQQAAASEGEIADCETSSTASGKSFESNSKTSCLSHEKCSSPSALKEELKRLKFFELSLKEQIKDLSLQRDGLVMELQQLQEARPVLEKAYARTTHPTLQQRLNQLELRNRHLQNVIKQQQHYTESLMQQSWRQHQVELNDLHSRIETQGVLLADQTQRLQSADILVKDLYVENSHLTATVQRLEQQRARVNLIHQQQQQQRLVGGGLPGMP
MAPPIT interaction score (CG13476): 0.125
MAPPIT interaction score (CG9795): 4.19 (active)

B4: poly (protein)
chain: MATSVLLACGLNEQKLPGFVHISEESNVDASFLISCVLGQRLRISNAGTLLVCLQHHYQHYFNAGMRLGYNTNIFQGKTLGVIDVLSDMAGEGLASKWLTNTEGQTLTDQLVEDIRAQVERNYASRNSYTVLIDNLSILFNLGASKLQVQQFCQDLAALGKEREKLTVITKLSNSDIYQLTDNNVAKLGQVRIQVLRLKSGVFREVDGKLLIERVLDEGNYACEETRKEVLYKVNDRNVKVFAPGEIGVKV
MAPPIT interaction score (CG1316): 0.569

B5: Fdx2 (protein)
chain: MLVINSCRAASRLALRSLNLRSPIATRTFSTGLALKTKDVVNITFVRANGDKIKTSGKVGDSLLDVVVNNNVDLDGFGACEGTLTCSTCHLIFKTSDFEKLPDKPGDEELDMLDLAYELTDTSRLGCQITLSKDMEGLEVHVPSTINDARAA
MAPPIT interaction score (CG13058; MAPPIT configuration: N-C): 0.365
MAPPIT interaction score (CG13058; MAPPIT configuration: N-N): 0.0953
